Screening results (PubChem)
This is a sample that favours compounds with a hit; in the whole collection about 1.6% have one here.
RAD54 inh – blocks human RAD54 Holliday junction branch migration; FAM/BHQ fluorescence; inhibition, % at 10.4 µM; actives 0.14% (n = 360,000); AID 602329;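 active = mean normalized replicate activity at least 40 and at least half of replicates scoring 40 or more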;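 note: 0% = median of neutral control wells and 100% = median of positive control wells; inhibitors cause a drop in the FAM fluorescence signal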
Target sequence (Q92698 whole entry, looked up): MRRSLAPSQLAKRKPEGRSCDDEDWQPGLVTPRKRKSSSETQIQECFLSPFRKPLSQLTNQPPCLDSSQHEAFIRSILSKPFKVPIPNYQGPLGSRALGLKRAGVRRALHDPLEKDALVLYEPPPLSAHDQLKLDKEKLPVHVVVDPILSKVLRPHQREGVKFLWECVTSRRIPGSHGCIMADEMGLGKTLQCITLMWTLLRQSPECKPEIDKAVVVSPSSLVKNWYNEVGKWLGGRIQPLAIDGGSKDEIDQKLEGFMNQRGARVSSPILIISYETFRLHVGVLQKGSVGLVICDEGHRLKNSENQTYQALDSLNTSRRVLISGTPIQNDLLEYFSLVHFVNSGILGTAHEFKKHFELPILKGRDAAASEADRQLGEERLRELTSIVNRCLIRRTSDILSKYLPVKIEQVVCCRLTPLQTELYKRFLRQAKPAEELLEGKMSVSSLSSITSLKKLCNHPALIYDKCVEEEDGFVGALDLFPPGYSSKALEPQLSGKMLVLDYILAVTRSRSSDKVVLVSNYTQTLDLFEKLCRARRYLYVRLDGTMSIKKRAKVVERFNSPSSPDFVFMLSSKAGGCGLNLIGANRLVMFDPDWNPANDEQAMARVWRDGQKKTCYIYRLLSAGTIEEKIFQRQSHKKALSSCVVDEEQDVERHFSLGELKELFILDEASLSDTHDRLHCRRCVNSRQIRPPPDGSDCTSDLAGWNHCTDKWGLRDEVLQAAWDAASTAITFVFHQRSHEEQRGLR
Glyco luc inh – N-linked glycosylation inhibition | AID 588692 | reporter increase, % at 12.5 µM | actives 0.23% (n = 360,000) | D54 ERlucT glycosylation luciferase reporter, 24 h; percent of 100 nM tunicamycin response;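 active = mean luciferase reporter signal, scaled so untreated is 0 and the glycosylation-blocking control 100, at or above a set limit in every replicate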;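 note: luciferase carries N-glycosylation sites so blocking glycosylation raises the light; 0% = median of neutral control wells and 100% = median of 100 nM tunicamycin wells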
Vif imaging – HIV Vif inhibition. HEK293T cells, Vif self-association by quenched fluorescence, imaging, 24 h. inhibition, % at 7.49 µM. actives 0.35% (n = 340,000); in the data active = inhibition above about 50%, passing the limit was not always enough
Myeloid diff MLP – myeloid differentiation induction. ER-HoxA9 myeloid progenitors, lysozyme-GFP differentiation, flow cytometry. actives 1% (n = 360,000). calls only at 10 µM. AID 624256;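 active = normalized GFP-positive differentiation at or above the plate's own cutoff, the solvent-only control mean plus 3 SD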;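 note: cells exposed to compound for four days before flow analysis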
ABCB6 inh MLPCN – blocks the human ABCB6 transporter. K562-ABCB6 porphyrin accumulation, flow cytometry, 1 h; active compounds read low. fluorescence ratio to DMSO, % at 10 µM. actives 0.19% (n = 360,000). AID 602162;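 active = fluorescence ratio to DMSO below 75%, the collection mean minus 3 SD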;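 note: signal is porphyrin accumulated inside mitochondria; 100% equals median channel fluorescence of DMSO control wells; lower ratio means ABCB6 inhibition with less porphyrin fluorescence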
Myeloid diff – myeloid differentiation induction; shares compounds with Myeloid diff MLP; ER-HoxA9 myeloid progenitors, GFP/Mac1 double-positive flow; calls only; actives 2% (n = 2,300); AID 651706;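 active = share of green or green-and-red cells above 9 and 9% in run 1 or 4 and 3% in run 2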
GFP autofluor – counter-screen for myeloid differentiation promoters: compound fluorescence; shares compounds with Myeloid diff MLP; ER-HoxA9 myeloid progenitors, no estrogen, GFP autofluorescence flow cytometry; vehicle wells 0%, positive control 100%; fluorescence response, % (test concentration not listed); actives 7.4% (n = 2,300);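 active = over 5% cells positive for green fluorescent reporter, or over 2% positive for both it and APC stain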;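 note: range taken on the double positive population between DMSO and positive control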
* hit, by the source's call; i = inactive; x = not tested or not shown; + = active, no number.

SMILES | RAD54 inh | Glyco luc inh | Vif imaging | Myeloid diff MLP | ABCB6 inh MLPCN | Myeloid diff | GFP autofluor
CCN1[C@@H]2Cn3c(ccc(-c4cccc(OC)c4)c3=O)[C@H]1[C@@H](C(=O)OC)[C@@H]2CO | 9 | x | x | x | x | x | x
CCCNC(=O)N1[C@H]2CC[C@@H]1C(C(=O)OC)=C(c1ccc3ccccc3c1)C2 | 7 | -3 | -5 | i | 99 | i | 0
COC(=O)[C@@H]1[C@@H](CO)[C@@H]2Cn3c(ccc(-c4ccccc4)c3=O)[C@H]1N2CC1CC1 | -5 | x | x | x | x | x | x
COc1ccc(CC(=O)N2CCN(C)CC2)cc1 | -6 | 0 | 11 | i | 91 | i | 0
N#Cc1cccc(-c2ccc([C@H]3[C@H](CO)N4CCCCN(C(=O)Cc5ccccc5)C[C@@H]34)cc2)c1 | 0 | x | x | x | x | x | x
COc1ccc(C#Cc2ccc([C@H]3[C@H]4CN(C(=O)Cc5cccnc5)CCCCN4[C@H]3CO)cc2)cc1 | 0 | x | x | x | x | x | x
O=C1NC(=O)N(Cc2ccc(F)cc2)C(=O)/C1=C\c1ccc(N2CCCC2)cc1 | x | 3 | 0 | + | 146 | i | 0
Cc1ccc(C(=O)Nc2ccc(Cl)cc2C(=O)c2ccccc2)cc1 | 9 | -1 | 1 | i | 105 | i | 5.1*
O=C(Cc1ccncc1)N1CCCCN2[C@H](CO)[C@@H](c3ccc(C#CC4(O)CCCC4)cc3)[C@@H]2C1 | -1 | x | x | x | x | x | x
COC(=O)C1=C(c2ccc(OC(F)(F)F)cc2)C[C@@H]2CC[C@H]1N2C(=O)NC1CCCCC1 | -2 | -2 | -5 | i | 92 | i | 0
COC(=O)C1=C(c2cc3ccccc3s2)C[C@@H]2CC[C@H]1N2C(=O)N1CCOCC1 | 10 | 24 | 4 | i | 101 | i | 0
COC(=O)[C@H]1[C@H](CO)[C@H]2Cn3c(ccc(-c4ccccc4F)c3=O)[C@@H]1N2C(=O)C1CC1 | 9 | x | x | x | x | x | x
COC(=O)C[C@@H]1CC[C@H]2NC[C@H](O)COC[C@@H]2O1 | -3 | x | x | x | x | x | x
COC(=O)[C@H]1[C@H](CO)[C@H]2Cn3c(ccc(-c4ccccc4F)c3=O)[C@@H]1N2CC1CCCC1 | -14 | x | x | x | x | x | x
COC(=O)C1=C(c2cc3ccccc3s2)C[C@@H]2CC[C@H]1N2C(=O)N1CCCC1 | -6 | -2 | -5 | i | 100 | x | x
C=C1C2[C@H](OC(C)=O)[C@@H]3CC(=O)[C@]4(C)OC[C@@]3(C)[C@@]4(O)[C@@H](OC(C)=O)[C@H](OC(C)=O)[C@@]2(COC(=O)c2ccccc2)[C@@H](OC(C)=O)C[C@@H]1O (some centres undefined) | 9 | 5 | -9 | i | 104 | i | 1
O=C1NC(=O)N(c2ccc(F)cc2)C(=O)/C1=C/c1ccc(N2CCOCC2)cc1 | 8 | 2 | 1 | i | 84 | x | x
